Compound activity from PubChem.
This excerpt belongs to a sample that is enriched for hits.
TDP1 cell CPT: growth inhibition of DT40 Tdp1-/-;hTDP1 cells with camptothecin (screen for TDP1 inhibitors); chicken DT40 Tdp1-/-;hTDP1 cells + 20 nM CPT, ATP luminescence, 48 h; 12% of 420,000 active; Potency, µM (highest dose often 46.2 µM), without a hit: top-dose activity change, negative = growth inhibition, most hits filed as inhibitors; AID 686979; also: potency is read from the fitted curve at half-maximal effect; nearly all actives have a fitted effect of over 55% in size
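Chicken DT40 Tdp1-/- cells complemented with human TDP1, 400 cells/well, exposed to compounds plus 20 nM camptothecin for at least 48 h at 37 C; viability read as ATP content by CellTiter-Glo luminescence.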
IL-1B inflam inh: inflammasome signaling inhibition, IL-1 beta readout; THP-1 LPS/ATP IL-1B secretion, AlphaLISA, 16 h; active compounds read low; 4.7% of 360,000 active; activity change, % at 57.5 µM; in the data active = activity change below about -50%; inconclusive = mostly about -30% to -49%
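THP-1 cells pretreated 1 hr with compounds (up to 57.5 uM final), then stimulated with LPS (250 ng/mL final) plus ATP (1.25 mM final); secreted IL-1B measured by AlphaLISA after 16 hr, decreased signal indicating inhibition.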
HT1080 IDH1KD tx: HT-1080 IDH1 knockdown cell toxicity (counter line) | HT-1080 IDH1 knockdown viability, ATP luminescence, 48 h | Potency, µM (doses to about 46.1 µM), inactives show top-dose activity, negative = toxicity, actives largely listed as cytotoxic | 2% of 360,000 active;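 also: potency is read from the fitted curve at half-maximal effect; 0% = DMSO wells and -100% = cell-free medium wells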
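% activity derives from luminescence (CellTiter-Glo), normalised to DMSO and no-cell wells. HT-1080-IDH1KD cells, 750/well, had 48 h compound exposure at 37 °C.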
12-LOX inh: inhibitors of human 12S-lipoxygenase ALOX12; 1.1% of 580,000 active; P18054; purified 12hLO, xylenol orange hydroperoxide absorbance; Potency, µM (highest dose often 108 µM), for inactives: top-dose activity change, negative = inhibition, usual class: inhibitors; also: potency is read from the fitted curve at half-maximal effect
Target sequence (P18054 whole entry, looked up): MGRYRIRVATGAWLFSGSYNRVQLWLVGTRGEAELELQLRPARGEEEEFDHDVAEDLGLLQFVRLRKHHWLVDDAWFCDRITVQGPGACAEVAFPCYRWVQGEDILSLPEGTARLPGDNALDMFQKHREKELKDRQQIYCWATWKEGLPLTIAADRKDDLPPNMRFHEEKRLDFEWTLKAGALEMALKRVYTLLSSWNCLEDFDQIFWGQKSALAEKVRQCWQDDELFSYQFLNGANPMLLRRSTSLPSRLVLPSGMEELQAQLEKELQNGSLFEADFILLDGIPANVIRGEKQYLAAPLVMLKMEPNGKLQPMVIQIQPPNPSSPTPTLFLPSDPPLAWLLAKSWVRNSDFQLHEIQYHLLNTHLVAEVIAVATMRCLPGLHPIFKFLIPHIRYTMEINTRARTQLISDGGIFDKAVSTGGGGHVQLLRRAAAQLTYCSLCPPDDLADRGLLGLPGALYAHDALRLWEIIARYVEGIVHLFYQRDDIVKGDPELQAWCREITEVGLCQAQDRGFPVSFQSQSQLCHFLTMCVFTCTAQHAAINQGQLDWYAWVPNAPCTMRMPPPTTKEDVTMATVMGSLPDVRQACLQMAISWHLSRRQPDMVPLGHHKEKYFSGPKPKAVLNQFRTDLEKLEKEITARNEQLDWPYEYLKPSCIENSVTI
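Purified human 12hLO (150 nM final) in 25 mM Hepes, 0.01% Triton X-100, pH 7.0 was preincubated 15 min at room temperature with compound. Then 40 uM arachidonic acid was added, 30 min. Hydroperoxide was read by Fe-XO absorbance ratio 573/405 nm.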
DT40 TDP1 no CPT: qHTS for Inhibitors of human tyrosyl-DNA phosphodiesterase 1 (TDP1): qHTS in cells in absence of CPT | DT40 Tdp1-/- hTDP1 cells, no CPT, ATP luminescence, 48 h | Potency, µM (series often up to 46.2 µM), for inactives: at the highest dose activity change, negative = growth inhibition, actives largely listed as inhibitors | 15% of 420,000 active; also: potency is read from the fitted curve at half-maximal effect; nearly all actives have a fitted effect of over 55% in size
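Seeded 400 DT40-hTDP1 cells/well (vehicle DMSO, no 20 nM CPT); pinned compounds; ≥48 hr at 37 °C; CellTiter-Glo luminescence as viability measure.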
HT1080-NT tox: kills 2HG-producing HT-1080-NT fibrosarcoma cells; 1.6% of 360,000 active; AID 686970; Potency, µM (top dose mostly 46.1 µM), for inactives: top-dose activity, negative = less viability, hits mostly cytotoxic; HT-1080-NT fibrosarcoma viability, CellTiter-Glo ATP luminescence, 48 h;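 also: NT is the 2HG producing partner of a matched IDH1 knockdown line; potency is read from the fitted curve at half-maximal effect; 0% = DMSO-treated cells and -100% = media-only wells without cells; nearly all actives have a fitted effect of over 55% in size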
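A 48-hour cytotoxicity screen used HT-1080-NT cells plated 2 hours before compound delivery. ATP-based CellTiter-Glo luminescence measured viability, normalized to DMSO and no-cell controls.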
Numbers without * were called inactive; ? = inconclusive; nt = not tested or not shown; [ ] = another dose, or the depositor's remark. Unless noted, calls follow the shape of the dose curve; as a rule, active = well fitted curve in the direction sought with a large enough effect; inconclusive = small, poorly fitted or top-dose-only effect, or another doubt; inactive = no such curve, though single readings can be large; an effect the other way counts as inactive or inconclusive. Unless noted, % is scaled to controls: 0 for no effect and ±100 for the full control effect.

SMILES	TDP1 cell CPT	IL-1B inflam inh	HT1080 IDH1KD tx	12-LOX inh	DT40 TDP1 no CPT	HT1080-NT tox
COc1ccc(-c2csc(C(C)(NC(C)=O)c3ccc(OC)cc3)n2)cc1 (stereo unspecified)	16µM*	3	15%	?	?	17%
O=S(=O)(c1ccc(-c2cnc(C3CC3)o2)cc1)N1CCN(c2ccc(F)cc2)CC1	0.92µM*	nt	nt	-13%	0.41µM*	nt
COc1ccc(OC)c(CCNC(=O)CS(=O)(=O)Cc2nc(-c3ccccc3Cl)oc2C)c1	?	-52*	-13%	3%	?	-13%
CC(C)C(C)NC(=O)CCC1CCCO1 (stereo unspecified)	nt	nt	nt	1%	nt	nt
COc1cccc(CC(O)CC2c3c(cc4c(c3OC)OCO4)CCN2C)c1 (stereo unspecified)	21µM*	0	-19%	?	15µM*	-28%
COC(=O)c1cc(S(=O)(=O)Nc2cccc(OC)c2)cn1C	?	1	-6%	-20%	23µM*	17%
O=C(C1=C(O)C(=O)N(c2ncccn2)C1c1ccc(Cl)c(Cl)c1)c1ccco1 (stereo unspecified)	-4%	12	-8%	2µM*	0%	-2%
O=C(Nc1nc(-c2ccc(F)cc2)cs1)C1CCCO1 (stereo unspecified)	?	-56*	5%	-19%	?	-2%
COc1ccc2[nH]c3c(c2c1)CCNC31CCN(C(=O)c2ccc(OC)c(F)c2)CC1	nt	nt	nt	13%	nt	nt
CCOc1cccc2sc(N(CCCN(C)C)C(=O)c3ccc(S(=O)(=O)N(C)c4ccccc4)cc3)nc12	?	-16	?	?	?	?
O=C(NC1CCCc2ccccc21)c1ccc2ncsc2c1 (stereo unspecified)	nt	nt	nt	-23%	nt	nt
C#CCNC(=O)C[C@@H]1C[C@@]2(C(=O)OCC)CCC=C2N(Cc2ccc(Cl)cc2Cl)C1=O	?	11	-17%	?	23µM*	?
Cc1ccccc1N1C(=O)C2CCCN2C1=S (stereo unspecified)	-29%	-8	4%	-39%	?	1%
COc1ccc(C2CC(=O)C=C3c4ccc(OC)cc4CCC32)cc1 (stereo unspecified)	?	20	12%	7%	26µM*	11%
COc1ccc(/C=N/n2cnnc2SCc2ccccc2)cc1	?	-20	-12%	-5%	21µM*	-17%
CCOC(=O)c1nc(C)nc(Sc2n[nH]c(-c3ccccc3)n2)c1C	6%	0	-19%	0%	-25%	-8%
CCOC(=O)C(=CNc1cc(C)ccc1C)C(=O)OCC	?	-24	14%	-8%	16µM*	1%
Cc1ccc2[nH]c(C)c(CCN(Cc3ccccn3)C(=S)NC(C)(C)C)c2c1	nt	nt	nt	6%	nt	nt
CCOc1ccc(NC(=O)c2cc(SC)ccc2Cl)cc1	18µM*	-18	2%	-2%	16µM*	3%
CC(=O)c1ccc(NC(=O)c2sc(-n3nc(C)c(Cc4ccccc4)c3C)nc2C)cc1	23µM*	nt	nt	-19%	16µM*	nt
CC(C)(C)CN[C@@H]1CO[C@H](CNC(=O)c2ccc(F)cc2)[C@H]1O	nt	nt	nt	14%[176 µM]	nt	nt
N=C(N)SCP(=O)(c1ccccc1)c1ccccc1	21µM*	-85*	-14%	11%	18µM*	-13%
Cc1cnc(C(=O)N2C[C@@H](Oc3cccnc3)C[C@H]2C(=O)N2CCCC2)cn1	nt	nt	nt	36%	nt	nt
CCn1c(SCC(=O)NC2=NCCS2)nnc1C(C)NC(=O)c1ccc(Cl)cc1 (stereo unspecified)	-9%	-17	0%	-24%	-2%	5%
N=C(N)c1ccc(OCCCOc2ccc(C(=N)N)cc2Br)c(Br)c1	4.7µM*	nt	nt	nt	3.8µM*	nt
SMILES	TDP1 cell CPT	IL-1B inflam inh	HT1080 IDH1KD tx	12-LOX inh	DT40 TDP1 no CPT	HT1080-NT tox
Cc1ccc(C(=O)NCCc2ccccc2)cc1	-2%	-8	0%	nt	?	-2%
COc1cc(/C=C/C(=O)OCC(=O)N2CCN(S(=O)(=O)c3ccc(C)cc3C)CC2)cc(Cl)c1OC	?	1	6%	-5%	18µM*	6%
CCN1CCN(c2ccc(S(=O)(=O)N3CCCCC3)cc2NC(=O)c2ccc([N+](=O)[O-])o2)CC1	8.2µM*	-25	2%	?	7.3µM*	-1%
Cc1cccc(C(=O)N[C@@H](Cc2ccccc2)C(=O)N2CCCOCCNC(=O)CC2)c1	nt	nt	nt	37%	nt	nt
CCc1noc(-c2ccn3c(CNC(=O)c4ccc(OC)cc4)nnc3c2)n1	nt	nt	nt	16%	nt	nt
O=c1[nH]c(COc2ccc(Cl)cc2Br)nc2ccccc12	23µM*	15	-5%	-1%	?	-4%
FC(F)(F)c1cc(N=Cc2ccc(-c3ccccc3)cc2)cc(C(F)(F)F)c1	nt	nt	nt	35%	nt	nt
CCCCNC(=O)c1ccc(NC(=O)CCc2ccccc2)cc1	nt	nt	nt	11%	nt	nt
CCCNC(=O)N1CC(c2nc(CCOc3cccc(C)c3)no2)C1	nt	nt	nt	33%	nt	nt
